According to PubChem BioAssay (EPA / NIEHS):
Inconclusive results are not listed. Calls of active or inactive are those of the source. The calls were made as follows: active = hit-call score of the fitted dose curve at least 0.9, where 1 is the maximum; inconclusive = response in the unintended direction; inactive = score below 0.9.

Read-out: Glyceraldehyde-3-phosphate dehydrogenase (Homo sapiens) (UniProt P04406)
Assay: CLD_GAPDH_48hr: CellzDirect (CLD) Gene Expression Assay for Baseline Control (Glyceraldehyde 3-phosphate dehydrogenase) at 48 hours (AID 2283706);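 also: active means higher GAPDH mRNA than DMSO vehicle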
Protocol: CLD_48hr is a cell-based, multiplexed-readout assay that uses hepatocyte, a human liver primary cell, with measurements taken at 48 hours after chemical dosing in a 96-well plate.CLD_GAPDH_48hr is one of 16 assay component(s) measured or calculated from the CLD_48hr assay. It is designed to make measurements of mRNA induction, a form of inducible reporter, as detected with chemiluminescence signals by Quantitative Nuclease Protection Assay (qNPA) technology.Data from the assay component CLD_GAPDH_48hr was analyzed at the endpoint, CLD_GAPDH_48hr, in the positive analysis fitting direction relative to DMSO as the negative control and baseline of activity. Using a type of inducible reporter, gain-of-signal activity can be used to understand changes in the reporter gene as they relate to the gene GAPDH. Furthermore, this assay endpoint can be referred to as a secondary readout, because this assay has produced multiple assay endpoints where this one serves a background control function. To generalize the intended target to other relatable targets, this assay endpoint is annotated to the background measurement intended target family, where subfamily is baseline control.
Human hepatocyte cultures were treated daily for two consecutive days with fresh dosing solutions containing appropriate concentrations of the 320 ToxCast chemicals (chemical identities were blinded to CellzDirect and other ToxCast collaborators), vehicle control (0.2% DMSO), and positive control inducers as summarized in Table 1. Due to the large number of treatment groups and chemicals examined, the ToxCast chemicals were divided into two groups (spanning two independent cultures of hepatocytes from separate donor preparations (Hu778: ToxCast plates 1 and 2; Hu776: ToxCast plates 3 and 4). Each preparation of human hepatocyte cultures was treated with respective vehicle control, medium only control, set of six positive controls/reference chemicals for the five hepatic receptor pathways, and a subset of eight of the ToxCast chemicals (indoxacarb, pyrithiobac-sodium, norflurazon, cyhalofop-butyl, methomyl, thiram, acetochlor, and propiconazole). These replicate data, coupled with internal replicates designed within the blinded ToxCast chemical library, provided additional data to evaluate interindividual differences between hepatocyte preparations and their potential impact on chemical profiles.Cell morphology and integrity were evaluated using phase-contrast microscopy as an indicator of hepatocyte cell health (Tyson & Green, 1987). Cultures for each treatment group (i.e., media, vehicle [0.2% DMSO], positive control inducers [multiple concentrations], and the ToxCast chemicals [multiple concentrations]) were observed and cell morphology was assessed relative to vehicle control cultures at each harvest time point (0, 6, 24, or 48 h). […] Images were evaluated at the conclusion of the study to assess changes in cell integrity and account for the effects of chemical exposure on uncharacteristic changes in concentration-dependent gene expression profiles. The results from these determinations of apparent cytotoxicity were annotated (yes/no) alongside the corresponding qNPA data for reference.At the conclusion of each treatment period, hepatocyte cultures (96-well) were washed with 1 volume of HBSS, lysed by addition of 25 ul ArrayPlate lysis buffer (HTG, Tucson, AZ), and 70 ul/well of Denaturation Oil, denatured by incubation at 95C for 10 min, and frozen at approximately -70C until analysis by nuclease protection assay (qNPA) (Roberts et al., 2007). For qNPA analysis, cell lysates were thawed at 50C for approximately 30 min, qNPA probes were added, and samples were incubated at 95C for 10 min to begin the detection process by denaturing the target RNA, dissociating the duplexes and secondary structure hybridization. At the conclusion of the hybridization period, S1 nuclease reagent was added to each sample to digest all nonprotected nucleotides at 50C for 60-90 min. […]

Glyceraldehyde-3-phosphate dehydrogenase (Homo sapiens), sequence (P04406 whole entry, looked up): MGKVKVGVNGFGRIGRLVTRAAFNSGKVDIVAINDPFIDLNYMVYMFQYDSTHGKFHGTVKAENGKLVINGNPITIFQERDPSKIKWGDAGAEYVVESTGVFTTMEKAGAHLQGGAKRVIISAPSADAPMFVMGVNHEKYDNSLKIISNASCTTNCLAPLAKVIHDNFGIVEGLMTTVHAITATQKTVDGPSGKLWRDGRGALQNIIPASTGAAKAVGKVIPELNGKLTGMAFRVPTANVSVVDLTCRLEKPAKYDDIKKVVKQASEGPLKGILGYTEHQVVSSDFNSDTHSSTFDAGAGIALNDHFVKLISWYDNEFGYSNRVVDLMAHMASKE

| SMILES | outcome |
| --- | --- |
| N#CN | inactive |
| O=C1c2ccccc2C(=O)N1SC(Cl)(Cl)Cl | inactive |
| CNC(=O)Oc1ccccc1OC(C)C | inactive |
| CCOc1nc(NC)nc(NC(=O)NS(=O)(=O)c2ccccc2C(=O)OC)n1 | inactive |
| CNC(=O)Oc1cccc(N=CN(C)C)c1 | inactive |
| Oc1ccc(Cl)cc1Cc1ccccc1 | inactive |
| CCC(C)(C)C(=O)OC1=C(c2ccc(Cl)cc2Cl)C(=O)OC12CCCCC2 | inactive |
| CC1(c2ccc(Oc3ccccc3)cc2)OC(=O)N(Nc2ccccc2)C1=O (centres undefined) | inactive |
| Cc1cc(C)nc(NC(=O)NS(=O)(=O)c2ccccc2C(=O)OC2COC2)n1 | inactive |
| CNC(=O)/C=C(\C)OP(=O)(OC)OC | inactive |
| CC[C@H](C)[C@H]1O[C@]2(C=C[C@@H]1C)C[C@@H]1C[C@@H](C/C=C(\C)[C@@H](O[C@H]3C[C@H](OC)[C@@H](O[C@H]4C[C@H](OC)[C@@H](O)[C@H](C)O4)[C@H](C)O3)[C@@H](C)/C=C/C=C3\CO[C@@H]4[C@H](O)C(C)=C[C@@H](C(=O)O1)[C@]34O)O2 (tested in a mixture with another compound) | inactive |
| [2H]C1([2H])[n+]2ccccc2-c2cccc[n+]2C1([2H])[2H] | inactive |
| Oc1cc(Cl)ccc1Oc1ccc(Cl)cc1Cl | inactive |
| O=C(O)C(F)(F)C(F)(F)C(F)(F)C(F)(F)C(F)(F)C(F)(F)C(F)(F)F | inactive |
| CC(C)OC(=O)Nc1cccc(Cl)c1 | inactive |
| COc1cc(OC)nc(NC(=O)NS(=O)(=O)c2cc(NC=O)ccc2C(=O)N(C)C)n1 | inactive |
| O=[N+]([O-])/N=C1\NCCN1Cc1ccc(Cl)nc1 | inactive |
| N#Cc1c(Cl)c(Cl)c(Cl)c(C#N)c1Cl | inactive |
| CC(C)N(C(=O)COc1nnc(C(F)(F)F)s1)c1ccc(F)cc1 | inactive |
| O=C(O)COc1ccc(Cl)cc1Cl | inactive |
| O=C(NC(=O)c1c(F)cccc1F)Nc1ccc(OC(F)(F)C(F)OC(F)(F)F)c(Cl)c1 (centres undefined) | inactive |
| COP(=O)(OC)OC=C(Cl)Cl | inactive |
| COC(=O)c1ccccc1S(=O)(=O)NC(=O)Nc1nc(C)nc(OC)n1 | inactive |
| COC(=O)c1ccccc1CS(=O)(=O)NC(=O)Nc1nc(OC)cc(OC)n1 | inactive |
| CCCN(CCOc1c(Cl)cc(Cl)cc1Cl)C(=O)n1ccnc1 | inactive |
| COC(=O)c1ccccc1S(=O)(=O)NC(=O)N(C)c1nc(C)nc(OC)n1 | inactive |
| CN1CSC(=S)N(C)C1 | inactive |
| CCS(=O)(=O)c1cccnc1S(=O)(=O)NC(=O)Nc1nc(OC)cc(OC)n1 | inactive |
| O=S(=O)(O)C(F)(F)C(F)(F)C(F)(F)C(F)(F)C(F)(F)C(F)(F)C(F)(F)C(F)(F)F | inactive |
